High-throughput results deposited in PubChem BioAssay by National Center for Advancing Translational Sciences (NCATS).
AmpC inh detg: blocks E. coli AmpC beta-lactamase in detergent assay | Potency, µM (titrated, usually from 114 µM), for inactives: top-dose activity change, negative = inhibition, hits mostly inhibitors | 370,000 tested, 0.041% active | AmpC hydrolysis of nitrocefin, absorbance 480 nm, 0.01% Triton | P00811;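 note: 0% = no-compound wells and -100% = no-enzyme wells; nearly all actives have a fitted effect of over 25% in size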
Target sequence (P00811 whole entry, looked up): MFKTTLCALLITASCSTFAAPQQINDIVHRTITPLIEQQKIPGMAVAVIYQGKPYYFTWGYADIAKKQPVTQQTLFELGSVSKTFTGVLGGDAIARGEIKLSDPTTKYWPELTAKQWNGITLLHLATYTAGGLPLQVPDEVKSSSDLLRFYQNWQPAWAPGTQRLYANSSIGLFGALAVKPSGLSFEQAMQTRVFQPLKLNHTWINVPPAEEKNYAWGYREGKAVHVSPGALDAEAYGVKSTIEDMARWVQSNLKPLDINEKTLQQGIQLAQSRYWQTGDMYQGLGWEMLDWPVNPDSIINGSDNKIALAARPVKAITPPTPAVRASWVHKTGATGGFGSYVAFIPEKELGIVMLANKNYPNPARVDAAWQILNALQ
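AmpC (5.3 nM in the dispensed reagent) in 20 mM phosphate pH 7.0 with 0.01% (detergent screen) or 0.0001% Triton X-100 was preincubated with compounds for 15 min at room temperature. Nitrocefin was then added from an 800 uM solution, and hydrolysis was followed at 480 nm.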
AmpC no deterg: inhibitors of E. coli AmpC beta-lactamase without detergent; 330,000 tested, 0.52% active; P00811; AID 485341; Potency, µM (highest dose often 57.1 µM), without a hit: at the top dose activity change, negative = inhibition, most hits filed as inhibitors; AmpC nitrocefin hydrolysis, absorbance 480 nm, 0.0001% Triton;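 note: plate controls were no compound for no effect and no enzyme for full effect; nearly all actives have a fitted effect of over 20% in size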
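AmpC (5.3 nM in the dispensed reagent) in 20 mM phosphate pH 7.0 with 0.01% (detergent screen) or 0.0001% Triton X-100 was preincubated with compounds for 15 min at room temperature. Nitrocefin was then added from an 800 uM solution, and hydrolysis was followed at 480 nm.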
AMA1 RON2 block: AMA1-RON2 (P. falciparum) interaction inhibition | AlphaScreen AMA1-biotinylated RON2 peptide binding | Potency, µM (series often up to 58.2 µM), without a hit: at the top dose activity change, negative = inhibition, actives largely listed as inhibitors | 360,000 tested, 0.2% active | AID 720542;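 note: 0% = vehicle wells and -100% = peptide control; nearly all actives have a fitted effect of over 45% in size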
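AMA1 (3D7) with his tag at 25 nM final met compounds first, then biotinylated RON2 peptide at 25 nM; detection used donor plus acceptor beads, 10 µg/mL apiece, read by AlphaScreen after 30 min at room temperature.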
Pf growth 96h: P. falciparum growth inhibition at 96 hours; P. falciparum luciferase reporter growth, 96 h; Potency, µM (highest dose often 28.7 µM), for inactives: top-dose activity change, negative = inhibition, usual class: inhibitors; 320,000 tested, 6.9% active
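96 h incubation, 37 C, 5% CO2, of luciferase-reporter P. falciparum-infected RBCs (2% hematocrit, 0.05% parasitemia final) with test compounds; endpoint luminescence.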
HCV inh: HCV inhibition; 340,000 tested, 3.4% active; Potency, µM (highest dose often 41.8 µM), without a hit: at the highest dose activity change, negative = inhibition, usual class: inhibitors; Huh7.5.1 HCVcc-Cre infection, luciferase reporter, 44 h
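Reporter virus HCVcc-Cre (~0.5 moi) infects cells exposed to compound; seeding density 1,000 cells/well with 4 h settling beforehand. Luminescence, 15 sec read, taken 44 h post-infection following a 15 min RT substrate incubation.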
Pf growth 48h: P. falciparum growth inhibition at 48 hours (one generation); P. falciparum luciferase growth in erythrocytes, 48 h; 310,000 tested, 5.9% active; Potency, µM (top dose mostly 28.7 µM), inactives show top-dose activity change, negative = inhibition, hits mostly inhibitors
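Here the parasites carry a stable luciferase gene and grow inside erythrocytes in Albumax-based RPMI medium with compound for one erythrocytic cycle. Activity is scored as loss of luminescent signal.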
Numbers without * were called inactive; ? = inconclusive; · = no result shown; [ ] = dose if it differs, or a comment. In the library only some 11% were active in any assay of this set; here they are far more common. Calls come from the whole dose curve; as a rule, active = well fitted curve in the direction sought with a large enough effect; inconclusive = small, poorly fitted or top-dose-only effect, or another doubt; inactive = no such curve, though single readings can be large; an effect the other way counts as inactive or inconclusive. Unless noted, % is set by controls: 0 for no effect and ±100 for the full control effect; potency is the fitted concentration of half-maximal effect.

SMILES | AmpC inh detg | AmpC no deterg | AMA1 RON2 block | Pf growth 96h | HCV inh | Pf growth 48h
Cc1ccc(-c2nn(-c3ccccc3)c3[nH]c(=O)c(CNCc4ccccc4)cc23)cc1 | -4.7% | 18.4% | 66.8% | -17.5% | ? | 1.04µM*
COCCNC(=O)CSc1nc(-c2ccccc2C)nc2c1c(=O)n(C)c(=O)n2C | 0.5% | · | · | · | · | ·
COc1ccc(NC(=O)c2cnc(SCC(=O)Nc3nc4ccc(C)cc4s3)n(C)c2=O)cc1 | -1.1% | · | · | · | · | ·
Cc1ccc(/C=C/c2ccc(N(C)C)cc2)[n+](C)c1 | 1.9% | -10.7% | -9.5% | 219.2% | 3.16µM* | 1.17µM*
O=C(NC(=S)Nc1ccc(N2CCCCC2)cc1)c1ccc2c(c1)OCCO2 | 0.5% | ? | -10.7% | 73.4% | 13.1% | 131.2%
COC(=O)c1ccccc1NC1=C/C(=N\S(=O)(=O)c2cccs2)c2ccccc2C1=O | 0.1% | -54.5% | 3.16µM* | 0.657µM* | 8.91µM* | ·
Cc1ccc(-n2cc(CN3CCN(C(=O)c4ncn[nH]4)CC3)c(-c3ccc(F)cc3)n2)cc1 | -0.1% | 154.0% | 94.7% | 14.7µM* | ? | 11.7µM*
Cc1cccc(N(Cc2ccccc2)C(=O)C2CCN(C(=O)c3ccccc3C)CC2)c1 | 1.8% | 153.0% | -17.4% | 10.4µM* | ? | 11.7µM*
COc1ccc(C)cc1Nc1n[n+](-c2ccccc2)c(-c2ccc(C(=O)O)cc2)s1 | -18.3% | -14.8% | -22.7% | 2.33µM* | 7.5% | 17.6%
O=C(NCc1ccccc1)c1c2c(nc3ccccc13)C(=O)N(C1CCCCC1)C2 | 25.4% | · | · | · | · | ·
CCCC(=O)NC(c1ccc(OC)cc1)c1ccc2cccnc2c1O (stereo unspecified) | -6.8% | -2.5% | -28.3% | ? | 3.16µM* | 1.31µM*
CCCOc1ccccc1NC(=O)Nc1ccccc1Cl | ? | -30.4% | -8.4% | 8.28µM* | ? | 12.6%[5.75 µM]
O=C(CN1C(=O)c2ccccc2C1=O)NCCc1c[nH]c2ccccc12 | -3.8% | -32.8% | -2.4%[11.6 µM] | 5.22µM* | 14.9% | -2.1%
CCOc1cc(C(=O)N2CCc3c([nH]c4ccccc34)C2c2ccccc2)cc(OCC)c1OCC (stereo unspecified) | 1.0% | · | · | · | · | ·
Cc1ccc(-c2nc3ncccc3o2)cc1NC(=O)c1ccc(-c2cccc(Cl)c2C)o1 | 17.5% | · | · | · | · | ·
CN(Cc1ccccc1)C(=O)c1ccc(NC(=O)Cc2ccc([N+](=O)[O-])cc2)cc1 | · | -7.6% | -6.0% | · | ? | ·
CCCCC(=O)NC(c1ccccc1)c1ccc2cccnc2c1O (stereo unspecified) | -19.7% | -33.1% | -25.6% | ? | 2.82µM* | ?
CCn1c(SCC(=O)NNC(=O)c2ccccc2)nnc1-c1ccncc1 | 0.4% | ? | 1.5% | ? | 9.4% | -2.8%
O=C(CN(Cc1ccco1)Cc1ccco1)Nc1cc(S(=O)(=O)N2CCCCC2)ccc1Cl | 1.4% | -19.9% | 14.2% | ? | 10µM* | 13.1µM*
Cc1oc2c(c1C(=O)NCc1cccnc1)C(=O)c1ccccc1C2=O | -4.3% | -13.7% | -2.7% | 0.147µM* | 1.58µM* | ?
CCc1ccccc1NC(=O)CSc1nc2ccccc2nc1Cc1cccc(OC)c1 | 16.6% | · | · | · | · | ·
O=C1C(=O)N(CCS(=O)(=O)c2ccccc2)c2ccc(F)cc21 | 2.8% | -15.2% | -8.6% | 9.28µM* | 4.6% | ?
COc1ccc(C2c3sc(=O)[nH]c3SC3C4CCC(C4)C23)cc1OC (stereo unspecified) | 2.9% | -43.3% | -3.3% | 9.28µM* | 15.3% | ?
O=C(c1ccc(-c2ccccc2)cc1)N1CCN(c2nc3ccccc3o2)CC1 | 3.6% | -9.5% | 0.0% | ? | 19.6% | 20.3%
Cc1cccc(C(=O)Nc2ccc(OCc3cc(=O)n4ccsc4n3)cc2)c1 | 0.3% | · | · | · | · | ·
SMILES | AmpC inh detg | AmpC no deterg | AMA1 RON2 block | Pf growth 96h | HCV inh | Pf growth 48h
COc1cccc(C2c3[nH]c4ccccc4c3C[C@H]3C(=O)N(c4ccccc4C(=O)NCCCN4CCOCC4)C(=O)N23)c1 (stereo partly specified) | -10.8% | 355.0% | -22.3% | 11.7µM* | -1.0% | 14.7µM*
Cn1c(=O)c2c(nc(CN3CCN(c4ccccc4)CC3)n2Cc2c(F)cccc2Cl)n(C)c1=O | -9.8% | 26.8% | 13.4% | 5.22µM* | -18.3% | ?
Cc1ccc(CC(=S)N2CCOCC2)cc1 | 3.8% | -24.0% | 16.1% | 13.1µM* | 15.2% | 12.8%
CC(C)CCC(CC(C)O)c1n[nH]c(=S)n1-c1ccccc1 (stereo unspecified) | -12.7% | -12.5% | 5.8%[2.32 µM] | 2.33µM* | 8.5% | -1.3%
CCOc1ccc(NC(=O)N2CC3CCCN3c3ccccc32)cc1 (stereo unspecified) | 2.5% | · | · | · | · | ·
Clc1cccc(-c2nn3c(-c4ccncc4)nnc3s2)c1 | -16.1% | -13.5% | · | 13.1µM* | · | 20.3%
COc1ccc(N2CCN(C(=O)C(Cc3ccccc3)n3cccc3)CC2)cc1 (stereo unspecified) | -22.7% | 42.1% | ? | -3.2% | ? | ·
Cc1oc(-c2ccc(C(=O)NC(C)c3ccccc3)cc2)nc1CS(=O)(=O)c1ccccc1 (stereo unspecified) | 16.8% | · | · | · | · | ·
c1ccc(-c2nc(NCc3cccnc3)c3oc4ccccc4c3n2)cc1 | -5.8% | 7.3% | ? | 9.28µM* | ? | ?
COc1ccc(-c2nc(CSCC(=O)N3CCN(c4cccc(C)c4)C(C)C3)c(C)o2)cc1OC (stereo unspecified) | 1.7% | 246.0% | ? | ? | 10µM* | ?
CN1CCCN(Cc2nc(-c3cccc(C(F)(F)F)c3)no2)CC1 | 8.0% | 43.8% | 41.1% | 11.7µM* | ? | -1.6%
O=C(N/N=C/c1ccco1)c1cc(-c2ccc(Cl)s2)[nH]n1 | 1.6% | -15.9% | 61.5% | ? | -3.0% | 9.28µM*
CCOC(=O)C1CCN(c2cc(C)nc3c(-c4ccccc4OC)c(C)nn23)CC1 | -0.1% | · | · | · | · | ·
C=CCNC(=S)N/N=C/c1ccc(-c2cc(Cl)ccc2Cl)o1 | -9.0% | -15.1% | 14.8% | 0.5% | 12.4% | ?
Cc1ccc(-n2cc(CNC(C)c3cnn(C)c3)c(-c3ccc(F)cc3)n2)cc1 (stereo unspecified) | -7.5% | 102.2% | -7.5% | ? | -19.9% | ?
Cc1ccc(S(=O)(=O)Nc2ccc3ccccc3c2)cc1 | · | · | -2.7% | · | -4.7% | ·
CC(=O)Nc1sc(N)nc1-c1ccccc1 | ? | -9.5% | 15.5% | ? | 10.6% | ·
OC(COC(c1ccc(Cl)cc1)c1ccc(Cl)cc1)CN1CCc2ccccc2C1 (stereo unspecified) | -5.5% | -8.5% | ? | 2.62µM* | 12.6µM* | ?
